Screening results from PubChem.
AHR activator = activates the human aryl hydrocarbon receptor; AID 2796; AHR-responsive luciferase reporter cells, luminescence; P35869; hit rate 2.5% among 320,000; activation, % at 5 µM; in the data active means activation above about 47%;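 further: 0% = vehicle wells and 100% = reference agonist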
Target sequence (P35869 whole entry, looked up): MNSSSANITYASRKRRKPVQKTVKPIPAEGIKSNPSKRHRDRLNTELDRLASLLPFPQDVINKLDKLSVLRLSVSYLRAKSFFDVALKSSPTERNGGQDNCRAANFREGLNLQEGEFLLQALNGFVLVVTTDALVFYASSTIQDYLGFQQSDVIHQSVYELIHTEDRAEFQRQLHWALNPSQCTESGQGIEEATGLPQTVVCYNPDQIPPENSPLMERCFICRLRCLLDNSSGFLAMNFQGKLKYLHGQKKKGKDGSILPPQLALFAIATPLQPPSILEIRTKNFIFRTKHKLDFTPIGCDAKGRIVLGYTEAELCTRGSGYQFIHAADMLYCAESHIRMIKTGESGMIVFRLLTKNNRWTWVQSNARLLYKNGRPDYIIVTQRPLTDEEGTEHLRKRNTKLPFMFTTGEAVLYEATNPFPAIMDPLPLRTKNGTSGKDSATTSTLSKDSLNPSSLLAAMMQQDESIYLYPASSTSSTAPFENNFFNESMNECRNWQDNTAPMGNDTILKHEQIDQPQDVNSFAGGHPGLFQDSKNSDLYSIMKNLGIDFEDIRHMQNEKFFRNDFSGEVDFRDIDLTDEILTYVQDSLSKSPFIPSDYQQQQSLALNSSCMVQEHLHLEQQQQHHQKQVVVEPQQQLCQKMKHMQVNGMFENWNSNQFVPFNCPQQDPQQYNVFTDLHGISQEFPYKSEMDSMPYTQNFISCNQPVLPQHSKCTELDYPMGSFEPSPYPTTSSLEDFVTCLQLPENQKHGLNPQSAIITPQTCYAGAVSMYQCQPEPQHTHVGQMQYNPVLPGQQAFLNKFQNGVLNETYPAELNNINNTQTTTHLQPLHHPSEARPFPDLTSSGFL
NTR1 ag = NTR1 (human) agonism; activation, % at 20 µM; AID 493036; P30989; hit rate 0.17% among 330,000; NTR1-U2OS beta-arrestin-GFP spot imaging, agonist mode;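 active means activation at or above 40% of the spot to cytoplasm intensity ratio, with at least 20 cells analyzed; inconclusive means wells under 20 cells, flagged as cytotoxic or low count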;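 further: 0% = DMSO without peptide and 100% = 100 nM NTR1 peptide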
Cardio protect = modulators protecting cardiomyocytes from myocardial damage. protection from H2O2 cell death, % at 20 µM. H9c2 cardiomyocytes, H2O2 injury protection, ATPLite, 2 h. AID 588492. hit rate 0.63% among 360,000;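 active means compounds giving at least 50% protection of heart cells from peroxide-induced death in the single-dose screen, raw or plate-pattern-corrected value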;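 further: 0% = DMSO wells with peroxide and 100% = DMSO wells without peroxide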
GRIN3A LBD mod = NR3A (human) ligand-binding domain modulation | NR3A LBD differential scanning fluorimetry, Tm shift; 0% = protein alone, 100% = glycine-bound protein | Tm shift relative to glycine control, % at 25 µM | hit rate 2.5% among 340,000 | AID 1259313;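 active means melting temperature shift of at least 10% of the positive control shift, at one fixed dose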
Mot1-301 SUMO = blocks SUMOylation pathway, rescuing yeast Mot1-301 growth; hit rate 1% among 320,000; growth rescue, % at 18.8 µM; S. cerevisiae Mot1-301 growth rescue, ATP luminescence, 38.5C; percent above DMSO median, 100 means doubled;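 active means every valid replicate shows activation above 250% relative to neutral control wells; inactive means the rest, any valid replicate at or below 250%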;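 further: OY570 slx delta 5 strain wells were the positive control but not used for scaling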
AI-2 QS mod = modulates the Vibrio harveyi AI-2 quorum sensing system | Vibrio harveyi JMH597 AI-2 luminescence/OD600 ratio, 9 h; active compounds read low; strain lacks LuxN and CqsS sensors; 0 = neutral-control median | activity change, % at 7.5 µM | hit rate 0.4% among 300,000; in the data active means activity change below about -75%, passing the limit was not always enough; inconclusive means no clear call, values can overlap the other calls;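 further: luminescence divided by OD600 gain over 9 h not by final OD600 alone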
* hit, by the source's call; ? = inconclusive; / = no result shown. This is a sample that favours compounds with a hit; in the whole collection about 6.2% have one here.

SMILES | AHR activator | NTR1 ag | Cardio protect | GRIN3A LBD mod | Mot1-301 SUMO | AI-2 QS mod
CCOc1cc(N2CCOCC2)c(OCC)cc1NC(=O)COC(=O)CCn1c(C)csc1=O | -1.7 | 0.1 | 1.9 | 0.5 | / | 20.3
O=C(CCNS(=O)(=O)c1ccc(Br)cc1)NNC(=O)C1COc2ccccc2O1 (centres undefined) | 0.3 | 0.4 | -10.2 | 0.9 | -3.1 | /
CC(C)C(c1nnnn1Cc1ccccc1)N(CCCO)Cc1cc2cc3c(cc2[nH]c1=O)OCO3 (centres undefined) | 64.0* | 1.0 | 26.1 | -0.8 | -28.7 | 17.5
O=C(Nc1ccc(F)c(Cl)c1)c1ccccc1 | 55.6* | -4.7 | -8.5 | -11.9 | 8.9 | /
O=C(COc1ccccc1F)Nc1ccc(S(=O)(=O)N2CCCC2)cc1 | 9.8 | 0.0 | 1.1 | -1.2 | -3.8 | /
COc1ccccc1C(=O)Nc1nnc(CCc2ccccc2)s1 | 3.2 | 6.4 | -1.8 | -2.3 | 332.4* | 25.4
CCOC(=O)c1c(NC(=O)c2nn(CC)cc2Br)sc(C)c1C | 15.0 | 4.8 | -3.8 | -7.2 | 14.2 | 8.3
Cc1cc(C)n(CC(=O)NC2CCCCC2C)c(=O)c1C#N (centres undefined) | -1.0 | 0.9 | 4.3 | / | 8.6 | -15.0
COc1cc2cc(NC(C)=O)cc(NCc3ccccc3)c2cc1OC | / | -2.4 | -9.7 | 11.9* | -0.3 | 10.8
Cc1ccc(C(=O)CCC(=O)OCC(=O)NNC(=O)c2ccccc2Cl)cc1 | -0.4 | 7.9 | 2.2 | 1.2 | 2.9 | /
O=C(CCNC(=O)C1CCN(S(=O)(=O)c2ccc(F)cc2)CC1)NCc1ccncc1 | -1.2 | 0.0 | -2.5 | -0.7 | 2.5 | 11.9
CC1CCN(Cc2c(C(=O)N/N=C/c3cc(Br)ccc3O)nnn2-c2nonc2N)CC1 | 4.9 | 0.9 | 64.2* | 12.9* | -19.0 | -22.7
CCC(CC)C(=O)N1c2ccc(F)cc2CCC1C (centres undefined) | 0.3 | -1.2 | -7.6 | -0.1 | -8.2 | 23.7
CC(=O)Nc1ccc(S(=O)(=O)Nc2cccc(-c3nc4ccccc4o3)c2)cc1 | -4.7 | 1.1 | -18.7 | 11.7* | -10.2 | 14.2
COc1ccc(CN2CCC(=O)N([C@H](CO)c3ccccc3)CC2)cc1 | 1.3 | -1.0 | -1.2 | -0.6 | 3.7 | 18.3
Cn1ncc(Cl)c1C(=O)NC(=S)Nc1sc2c(c1C#N)CCCCC2 | 3.0 | 5.1 | -13.5 | 13.2* | 5.0 | 19.5
CN1c2ccsc2/C(=N/Nc2ccc(F)cc2)CS1(=O)=O | 65.2* | 8.3 | -12.0 | -5.6 | 15.7 | 19.3
COc1ccc(-c2cc(-c3ccc(C)cc3)n[nH]2)c(O)c1 | 7.7 | 10.6 | -5.8 | 30.8* | 31.8 | 43.6
Cc1[nH]c2ccccc2c1C(=O)C(=O)NCc1ccncc1 | 10.3 | / | 4.2 | 0.1 | -1.5 | 25.1
[O-]/C(=C(\C(=S)Nc1ccccc1F)[n+]1ccccc1)c1ccc(-c2ccccc2)cc1 | 60.5* | 2.2 | -14.2 | 6.0 | 7.3 | 21.4
Cc1nnc(N/N=C/c2ccc(-c3ccc(Br)cc3)o2)n1N | 49.4* | 2.2 | -7.4 | 3.3 | / | -2.3
CCN(CC)c1ccc(S(=O)(=O)N2CCOCC2)cc1NC(=O)COC(=O)C1=COCCO1 | / | / | -0.4 | -0.9 | / | /
O=C(Nc1nccs1)C(Br)C(Br)c1ccccc1 (centres undefined) | 51.5* | 32.2 | -4.1 | 3.2 | 9.6 | 14.7
CC(OC(=O)CNC(=O)c1sc2ccccc2c1Cl)C(=O)NC1(C#N)CCCCC1 (centres undefined) | -0.8 | 0.6 | -10.4 | -3.5 | -8.7 | /
COc1cccc(C(=O)NC(=O)Nc2cc(C)[nH]n2)c1 | 51.1* | 0.3 | -7.5 | 0.5 | -9.3 | 21.1
SMILES | AHR activator | NTR1 ag | Cardio protect | GRIN3A LBD mod | Mot1-301 SUMO | AI-2 QS mod
COc1ccc(S(=O)(=O)N2CCN(Cc3ccccc3)CC2)cc1 | 2.4 | 0.9 | -7.4 | 11.2* | 15.9 | -7.3
CC1(C(=O)N2CCCCC2)CCN1C(=O)Cc1ccc(-c2ccccc2)cc1 (centres undefined) | / | / | -1.9 | / | / | /
O=C(O)c1cc(N2CCOCC2)nc2ccccc12 | 0.3 | 1.4 | 6.0 | 0.2 | 260.3 | 25.5
COc1ccccc1NS(=O)(=O)c1cccc(C(=O)NCC2(N3CCCCC3)CCCCC2)c1 | / | / | 6.8 | 1.5 | / | /
COC(=O)c1c(C)[nH]c(C(=O)COc2ccc3ccc(=O)oc3c2)c1C | 13.3 | 1.1 | 80.7* | 0.1 | -4.0 | /
CCN1C(=O)[C@H]2[C@@H](c3ccc(OC)cc3)N[C@]3(CCCN(Cc4ccc(F)cc4)C3=O)[C@H]2C1=O | / | / | 1.4 | / | / | /
CC[C@@H]1[C@H]2CCCC(=O)N3CC[C@@H](C[C@@H]1Nc1ccccc1)[C@@H]23 | -0.7 | 1.1 | -0.9 | -2.2 | 9.4 | 4.1
CCN1C[C@@H]2[C@@H]3C(=O)N(C)C(=O)[C@@H]3[C@](C)(C1=O)N2C(=O)c1ccc(Cl)c(Cl)c1 | / | / | 2.9 | -0.2 | / | /
O=C(NCCc1ccc(Cl)cc1)Nc1ccc(Cl)cc1 | 0.6 | 0.1 | -5.3 | 20.1* | -1.4 | 13.5
Cc1cc(OCC(=O)N2CCC(C(N)=O)CC2)c2c(C)cc(=O)oc2c1 | 1.4 | -2.6 | 9.0 | 0.2 | 15.8 | 21.8
CC1=Nc2ccccc2/C1=C/c1sc(=N)n(-c2nccs2)c1O | 73.3* | -2.1 | 46.8 | 1.5 | 105.4 | 20.2
N#CCSc1nnc(CNc2cccc(Cl)c2)o1 | 5.8 | -0.7 | -1.5 | 14.2* | 5.4 | 11.2
O=C(CSc1ccccn1)Nc1nonc1[N+](=O)[O-] | 1.5 | 1.1 | -10.3 | 1.8 | / | -88.5*
COc1ccc(/C=N/n2cc(-c3ccccc3)nc2N)cc1 | 67.8* | -0.4 | 3.9 | -2.4 | -12.4 | 38.4
O=c1[nH]nc(Cc2ccc3ccccc3n2)c2ccccc12 | 20.1 | 0.0 | 39.1 | 2.3 | 95.3 | 7.4
COc1cc(-c2nnc(-c3ccccc3)o2)cc(OC)c1OC | 5.1 | -4.6 | 35.6 | 0.0 | / | 7.6
O=C(Nc1ccc(S(=O)(=O)Nc2cnc3ccccc3n2)cc1)c1ccc(Cl)cc1Cl | 3.3 | 1.0 | -3.3 | 5.5 | 4.9 | ?
CC(=O)c1ccc(OCCCC(=O)Nc2ccc(S(=O)(=O)N3CCOCC3)cc2)cc1 | -0.2 | -0.2 | -2.1 | 22.1* | 11.7 | 7.7
CC(C)(C)NC(=O)c1cc(-c2ccc3c(c2)OCO3)nc2ccccc12 | 69.8* | 2.3 | 4.2 | 0.3 | -11.7 | 11.8
Cc1ccc(S(=O)(=O)N(C)CC(=O)OCC(=O)NC(c2ccccc2)c2ccccc2)cc1 | 1.0 | -0.6 | -0.4 | 24.0* | 192.8 | 5.7
COc1ccc(C(=O)OCC(=O)Nc2c(C)n(C)n(-c3ccccc3)c2=O)cc1OC | -0.3 | 2.8 | -0.5 | 0.2 | / | /
CCc1noc(C)c1C(=O)Nc1nc2c(C)cccc2s1 | 12.9 | 3.1 | -4.2 | -2.2 | / | 6.0
CC(=O)c1ccc(-c2cnc3c(NC=O)cc(-c4ccc(C(=O)NC5CC5)cc4)cn23)cc1 | / | / | 95.4* | / | / | /
